Eight compounds from PubChem BioAssay (NCI) can be followed below.

Molecules are shown by their SMILES. This is part of a sample that, as a whole, favours compounds with a hit. Of some 83,000 tested, about 20% had one in any assay.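 Cells were grown in 96-well plates and exposed to the test compound at a single concentration for 48 hours; results are reported as percent growth, with values below 10 considered active.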 A number with no mark means an inactive call. Calls of active or inactive are those of the source.

What all share (assay): NCI-60 one-dose screen, 48 h (100 = growth as untreated, 0 = no growth, -100 = all killed)
What all share (settings): 10 µM unless noted

For experiment [1], the system named is DU-145 prostate.
Experiment [2] concerns K-562 leukemia.
For experiment [3], the system named is MALME-3M melanoma.
Experiment [4] relates to MDA-MB-231 breast.
The test system of experiment [5] is RXF 393 renal.
In experiment [6] the test system is SF-268 CNS.
For experiment [7], the system named is SF-295 CNS.
Experiment [8] deals with SF-539 CNS.
The test system of experiment [9] is UACC-257 melanoma.
For experiment [10], the system named is M14 melanoma.
Experiment [11] relates to HCT-15 colon.
Experiment [12] relates to HT29 colon.
Experiment [13] relates to SNB-75 CNS.
For experiment [14], the system named is SNB-19 CNS.
For experiment [15], the system named is U251 CNS.
In experiment [16] the test system is PC-3 prostate.
Experiment [17] deals with UACC-62 melanoma.
Experiment [18] has as its system LOX IMVI melanoma.
Experiment [19] relates to SK-MEL-28 melanoma.
The subject of experiment [20] is SK-MEL-5 melanoma.

As for `COc1ccc(-c2nnc(SCC(=O)Nc3ccc(C(=O)/C=C/c4ccc(OC)c(OC)c4)cc3)o2)cc1`, the growth is 93.7% in experiment [1]; 61.7% in experiment [2]; 100% in experiment [3]; 96.6% in experiment [4]; 104% in experiment [5]; 98.2% in [6]. For the same compound, the growth in experiment [7] was 96.5%; in [8], 96%; in experiment [9] it was 73.7%; in experiment [10] it was 105%; in [11], 74.8%; in experiment [12], 87.1%. The growth is 87.5% in experiment [13]; 89.6% in experiment [14]; 66.9% in [15]; 79.8% in experiment [16]; 82.9% in experiment [17]; 77.1% in experiment [18]. For the same compound, in experiment [19], the growth was 99.5%.
As to `CC(=O)Nc1ccc(OC(=O)c2ccccc2O)cc1`, the growth in experiment [1] was 110%; in experiment [2], 88.1%; in experiment [3], 105%; in experiment [4], 108%; in experiment [5] it was 114%; in experiment [6], 106%. The growth in [7] was 95.3%; in experiment [8] it was 108%; in experiment [9], 111%; in [10], 109%; in experiment [11] it was 107%; in [12], 113%. Besides, the growth in experiment [13] was 114%; in experiment [14], 100%; in [15] it was 99.3%; in experiment [16] it was 94.8%; in [17] it was 102%; in experiment [18] it was 99.7%. Besides, the growth in experiment [19] was 120%.
For the compound `C=CC(C)(O)CCC1C(=C)CCC2C(C)(C)CCCC12C` (stereo not drawn), the growth in experiment [1] is 104%; in [2] it was 97.9%; in experiment [3] it was 101%; in [4], 112%; in experiment [5], 108%; in experiment [6] it was 94.5%. Moreover, the growth in [7] is 99.3%; in [8] it was 106%; in [9], 88.1%; in [10], 111%; in [11], 97.3%; in experiment [12], 70.1%. Besides, the growth is 91.3% in experiment [13]; 111% in experiment [14]; 104% in experiment [15]; 112% in experiment [16]; 95.5% in [17]; 97.2% in [18]. In addition, the growth in [19] is 101%.
For `Cc1cccc[n+]1CCC[n+]1ccccc1C`, the growth is 111% in [1]; 103% in experiment [2]; 105% in [3]; 115% in [4]; 111% in [5]; 107% in experiment [6]. Further, the growth in [7] is 103%; in experiment [8], 98.9%; in [9], 111%; in experiment [10], 89.4%; in [11] it was 96.7%; in [12] it was 94.1%. In addition, the growth was 103% in experiment [13]; 111% in experiment [14]; 101% in [15]; 95.4% in experiment [16]; 109% in experiment [17]; 96.9% in [18]. Moreover, the growth in [19] was 103%.
For the compound `Cc1nccc2c3ccc(OCc4cn(Cc5ccc(Br)cc5)nn4)cc3n(CCCc3ccccc3)c12`, the growth in [1] was 91.9%; in experiment [2] it was 75.5%; in experiment [3] it was 92.9%; in experiment [4], 79.3%; in experiment [5], 82%; in [6] it was 81%. Also, the growth in experiment [7] is 86.2%; in [8], 77%; in experiment [9], 99.3%; in experiment [10], 103%; in experiment [11], 92.8%; in experiment [12], 80.7%. The growth in experiment [13] is 42.3%; in experiment [14], 47.3%; in experiment [15], 82.3%; in [16], 77.9%; in experiment [20] it was 81.1%; in experiment [17], 82.1%. The growth in experiment [18] is 93.3%; in [19], 99.4%.
On to `Cc1cn([C@]2(CF)O[C@H](CO)C2C)c(=O)[nH]c1=O` (stereo partly drawn), for which the growth in experiment [1] is 124%; in experiment [2], 104%; in [3], 113%; in [4], 116%; in experiment [5], 101%; in [6], 112%. In addition, the growth in experiment [7] is 121%; in [8], 110%; in [9], 103%; in experiment [10] it was 118%; in [11], 112%; in [12], 112%. Besides, the growth in experiment [13] was 116%; in experiment [14], 118%; in experiment [15], 103%; in experiment [16] it was 117%; in experiment [17] it was 122%; in [18] it was 97.9%. Also, the growth in experiment [19] is 121%.
Regarding `CC(Cl)(CCl)CS(=O)(=O)c1ccc(Cl)cc1` (stereo not drawn), the growth in [1] is 108%; in experiment [2] it was 105%; in experiment [3], 114%; in experiment [4], 96.5%; in experiment [5] it was 93.1%; in experiment [6] it was 101%. For the same compound, the growth is 100% in [7]; 107% in experiment [8]; 86.7% in [9]; 104% in experiment [10]; 105% in [11]; 103% in [12]. Besides, the growth is 103% in [13]; 101% in experiment [14]; 94.4% in experiment [15]; 97.7% in experiment [16]; 99.8% in experiment [17]; 101% in experiment [18]. The growth in [19] is 117%.
Regarding `COc1cc(C(=O)NNC(=O)c2ccccc2C(=O)O)cc(OC)c1OC`, the growth in experiment [1] was 56.8%; in experiment [2] it was 43.1%; in experiment [3] it was 62%; in experiment [4] it was 45.2%; in [5], -3.15% (active); in experiment [6] it was 53.8%. Further, the growth was 46.8% in experiment [7]; 30.1% in experiment [8]; 69.9% in experiment [9]; 51.4% in [10]; 31.8% in experiment [11]; 20.8% in experiment [12]. Besides, the growth in experiment [13] is 86.3%; in experiment [14] it was 49.6%; in experiment [15], 39.7%; in experiment [16], 54.7%; in experiment [17], 39.8%; in experiment [18], 16.9%. For the same compound, in experiment [19], the growth is 75.6%.
